CHX counter = counter-screen hit for Shiga toxin inhibitors, cycloheximide; max response, %; AID 2314; cell reporter, cycloheximide protein synthesis inhibition counterscreen; 300,000 compounds, 12% hits; in the data active = max response mostly above about 13%, no sharp cut-off; inactive = mostly below about 14%; also: read at 38.3 µM for the half of the compounds with a filed dose; 0% is about no effect
Shiga inhibitor = Shiga toxin inhibition. Vero cells, Shiga toxin protein synthesis inhibition reporter. 290,000 compounds, 9.2% hits. inhibition, % at 38.7 µM; in the data active = inhibition mostly above about 28%, no sharp cut-off; inactive = mostly below about 43%; also: 0% is about no effect
Pf growth 96h = P. falciparum growth inhibition at 96 hour, primary screen for plastid delayed-death inhibitors; 320,000 compounds, 6.9% hits; P. falciparum luciferase reporter growth, 96 h; Potency, µM (doses to about 28.7 µM), inactives show at the top dose activity change, negative = inhibition, hits mostly inhibitors; also: potency is read from the fitted curve at half-maximal effect; % is scaled to controls: 0 for no effect and ±100 for the full control effect
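Cell-based qHTS: luciferase-tagged P. falciparum in erythrocytes (2% hematocrit, 0.05% parasitemia final) incubated with compounds for 96 hours, 37 C, 5% CO2; luciferase detection reagent then added and luminescence measured.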
AMA1 RON2 block = AMA1-RON2 (P. falciparum) interaction inhibition; AlphaScreen AMA1-biotinylated RON2 peptide binding; Potency, µM (titrated, usually from 58.2 µM), for the others: at the highest dose activity change, negative = inhibition, most hits filed as inhibitors; 360,000 compounds, 0.2% hits;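 also: potency is read from the fitted curve at half-maximal effect; 0% = vehicle wells and -100% = peptide control; nearly all actives have a fitted effect of over 45% in size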
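AMA1 (3D7) with his tag at 25 nM final met compounds first, then biotinylated RON2 peptide at 25 nM; detection used donor plus acceptor beads, 10 µg/mL apiece, read by AlphaScreen after 30 min at room temperature.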
SARS PLP yeast = SARS-CoV PLP inhibition in yeast; Potency, µM (highest dose often 32.9 µM), for inactives: at the highest dose activity, positive = growth rescue, usual class: activators; 330,000 compounds, 0.19% hits; S. cerevisiae expressing SARS-CoV PLpro, growth rescue; calls by dose curve; also: potency is read from the fitted curve at half-maximal effect; 0% is about no effect; nearly all actives have a fitted effect of over 55% in size
Pf growth 48h = P. falciparum growth inhibition at 48 hours (one generation) | 310,000 compounds, 5.9% hits | P. falciparum luciferase growth in erythrocytes, 48 h | AID 504832 | Potency, µM (doses to about 28.7 µM), inactives show top-dose activity change, negative = inhibition, usual class: inhibitors; also: potency is read from the fitted curve at half-maximal effect; % is scaled to controls: 0 for no effect and ±100 for the full control effect
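Firefly luciferase activity from engineered P. falciparum reports growth; inhibitors lower the luminescent signal. Cultures contained 2% hematocrit erythrocytes at 0.1% final parasitemia.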
* marks the source's active call; other numbers are inactive results; ? = inconclusive; · = not tested or not shown; + = active, no number; [ ] = another dose, or the depositor's remark. Sampled rows, rich in hits. Any-hit rate of the full collection: about 19%. Unless noted, calls follow the shape of the dose curve; as a rule, active = well fitted curve in the direction sought with a large enough effect; inconclusive = small, poorly fitted or top-dose-only effect, or another doubt; inactive = no such curve, though single readings can be large; an effect the other way counts as inactive or inconclusive.

SMILES	CHX counter	Shiga inhibitor	Pf growth 96h	AMA1 RON2 block	SARS PLP yeast	Pf growth 48h
CC(C)CC(NC(=O)C(NC(=O)OC(C)(C)C)C(C)C)C(=O)NC(CCC(=O)OCc1ccccc1)C(N)=O (stereo not drawn)	-1.3	18.2	?	-13.6%	-0.3%	1.85µM*
CCc1ccc(NC(=S)NC(=O)CC(C)C)cc1	70.5*	19.1*	110.0%	3.5%	?	0.0%
CC(C)Oc1ccc(-c2nc(NCC3CCCO3)c3ccccc3n2)cc1 (stereo not drawn)	20.3*	47.4*	?	1.5%	-3.3%	?
CCOC(=O)CNC(=O)CSc1nc(Cc2ccccc2)nc2ccccc12	-2.5	-9.6	?	0.8%	4.9%	-1.4%
OCCCc1nc2ccccc2n1CCOc1ccccc1	-3.2	-17.7	?	3.1%	1.0%	?
Cc1ccnc2nc(C(=O)Nc3ccc(N4CCOCC4)cc3)nn12	27.6*	74.3*	-3.7%[5.75 µM]	6.8%	0.3%	33.6%
O=C(Nc1ccc(N2CCCC2)cc1)c1cc(Br)ccc1Cl	14.4	32.3	?	-14.0%	-1.0%	?
O=C(Nc1ccc(C(=O)N2CCCC2)cc1)c1ccc2c(c1)OCO2	27.1*	36.0	?	4.5%	-6.1%	·
CC(=O)c1cccc(OCC(=O)Nc2cccc(C(=O)Nc3c(C)n(C)n(-c4ccccc4)c3=O)c2)c1	·	·	13.2%	-4.0%	-1.5%	22.2%
CC1CCN(CCOc2ccc(OCc3ccccc3)cc2)CC1	39.1*	54.0*	-21.8%	-9.7%	-24.3%	15.0%
C[C@@H]1CN([C@@H](C)CO)C(=O)CCCn2cc(nn2)CO[C@H]1CN(C)S(=O)(=O)c1cccs1	·	·	·	-7.7%	·	·
CN(C)/C=C/C(=O)c1ccc([N+](=O)[O-])c(CS(=O)(=O)c2ccc(Cl)cc2)c1	-4.8	-3.4	-3.8%	-5.7%	-1.8%	-17.5%
CCOc1cc(/C=C/C(=O)OCC(=O)N(CC)C2CCS(=O)(=O)C2)cc(Cl)c1OC (stereo not drawn)	·	·	·	0.0%	·	·
Cc1cc(C)cc(OCC(=O)NNC(=O)c2ccccn2)c1	·	·	3.29µM*	76.2%	-2.0%	5.22µM*
CCCOc1ccc(NC(=O)C2CC(=O)N(C)C(=Nc3cccc(OC)c3)S2)cc1 (stereo not drawn)	0.4	-12.0	?	-4.9%	0.5%	?
CC(C)CCC(C(=O)O)C(C)CC(=O)NC1CCCCC1 (stereo not drawn)	-3.2	-8.6	-1.4%	-8.4%	3.1%	4.9%
CN(C)S(=O)(=O)c1cccc(NC(=O)CCc2nc3cc(S(=O)(=O)N4CCOCC4)ccc3n2C)c1	·	·	?	-13.0%	0.7%	?
O=C(O)c1cccc(N2C(=O)C3C4C=CC(C4=C(c4ccccc4)c4ccccc4)C3C2=O)c1 (stereo not drawn)	-3.6	-11.1	22.5%	15.5%	-0.9%	?
O=C(c1cccnc1)N1N=C(c2cccs2)CC1c1ccc(F)cc1 (stereo not drawn)	-2.6	-12.0	9.4%	7.8%	1.9%	0.0%
CCOC(=O)Cn1nnnc1CN(Cc1ccccc1)Cc1cc2cc(CC)ccc2[nH]c1=O	-1.6	2.5	11.7µM*	19.6%	4.2%	-13.7%
CN1C(=O)c2c(sc3c2CCCC3)NC1c1ccccc1O (stereo not drawn)	18.9*	48.7*	3.9%	·	-5.6%	?
COc1ccc(CSc2nnc(N)s2)cc1F	43.0*	86.0*	?	-8.1%	-4.4%	38.1%
O=C1NC(=O)c2cc3ccccc3cc21	·	·	3.3%	5.2%	-4.4%	21.1%
Oc1ccc(Cl)cc1CNCc1cccc2ccccc12	·	·	0.928µM*	77.6%	0.3%	0.415µM*
COc1ccc(/C=C2\SC(=NCc3ccccc3)NC2=O)cc1	8.8	5.0	?	-17.3%	4.0%	?
SMILES	CHX counter	Shiga inhibitor	Pf growth 96h	AMA1 RON2 block	SARS PLP yeast	Pf growth 48h
Cc1occc1-c1nnc(SCC(=O)NC2CCCCC2C)o1 (stereo not drawn)	·	·	-3.0%	-29.4%	7.7%	6.8%
COc1cccc(NC(=O)c2cnc(SC)nc2)c1	21.3*	27.0	-17.3%	40.7%	-3.4%	78.0%
Cc1nc(C(F)(F)F)c(C(=O)N/N=C(\N)c2ccccn2)s1	7.6	12.2	?	-52.1%	-1.9%	?
CCOc1ccc2nc(N3CCCC(C(=O)NCCCN4C(C)CCCC4C)C3)sc2c1 (stereo not drawn)	16.6*	54.1*	?	-0.2%	-3.0%	-19.3%
CC(=O)c1cccc(NC(=O)Cc2ccc3c(c2)CCCC3)c1	-1.2	4.5	9.2%	1.5%	-6.7%	4.5%
Cc1[nH]n(C(N)=S)c(=O)c1N=Nc1cccc(C(F)(F)F)c1	17.0	32.5*	?	117.0%	0.0%	1.31µM*
O=C(NC1CCCCC1)C(c1cccnc1)N(CCc1ccccc1)C(=O)Cc1cccs1 (stereo not drawn)	-3.8	-3.6	21.2%	-8.7%	-4.0%	13.1µM*
Cc1cccn2c(CN3CCSCC3)c(C(=O)N3CCOCC3)nc12	-0.6	25.1	?	7.7%	-0.7%	19.2%
C/C=C(/C)C(=O)OC1c2c(ccc3ccc(=O)oc23)OC(C)(C)C1OC(C)=O (stereo not drawn)	8.3	9.3	?	18.8%	8.1%	8.28µM*
CC(C)CN1CCC(=O)N([C@H](CSc2ccccc2)Cc2ccccc2)CC1	-0.3	5.3	13.1µM*	-3.6%	1.8%	?
Cc1ccc(Nc2nc(N)nc(CN3CCN(Cc4ccc5c(c4)OCO5)CC3)n2)cc1	-3.1	-1.5	·	-11.6%	-1.1%	10.4µM*
CCCN(CC(=O)Nc1ccccc1C)C(=O)CCl	34.6	21.6	1.65µM*	3.3%	2.0%	?
O=C(Nc1ccc(O)cc1C(=O)O)c1ccc(NC(=O)c2ccco2)cc1	·	·	-22.9%	-5.4%	-3.1%	-1.9%
CC(=O)CCC(=O)CNC(=O)CC[C@H]1O[C@@H](n2ccc(=O)[nH]c2=O)[C@H](O)[C@@H]1O	·	·	·	0.0%	·	·
CCOc1ccc(C(=O)NCc2ccccc2OC)cc1	10.6	+	6.3%	-15.1%	3.3%	0.0%
CCOC(=O)c1cnc2ccc(OC)cc2c1Nc1ccc(N2CCN(C)CC2)cc1	-0.8	2.7	0.928µM*	-29.4%	-0.4%	1.65µM*
O=C(CCSc1ccccc1)Nc1ncccn1	29.6*	5.2	-12.9%	3.6%	-0.3%	27.3%
O=C(C1CCC(=O)N(C2CC2)C1)N1CCN(c2cccc(Cl)c2)CC1 (stereo not drawn)	-2.9	-5.8	?	4.1%	4.1%	-0.9%
O=C(COc1ccccc1)Nc1ccc2[nH]ncc2c1	-1.3	-3.1	29.3%	-0.4%	-4.8%	-11.4%
Cc1cc(/C([O-])=C(/C(=S)Nc2ccc(F)cc2)[n+]2ccccc2)c(C)n1-c1ccc(F)cc1	11.3	11.9	?	2.8%	0.1%	18.6%
O=C(Nc1ccc(Cl)cc1)N1CCC(c2nc(-c3ccccc3Cl)no2)CC1	15.1	9.7	·	1.6%	-8.5%	1.85µM*
O=C(Nc1ccc2oc(-c3ccncc3)nc2c1)c1ccc2c(c1)OCCO2	-3.2	5.6	9.28µM*	-6.3%	-5.2%	?
COc1cccc(NC(=O)CNc2cc(S(=O)(=O)N3CCOCC3)ccc2N2CCCC2)c1	·	·	?	-0.2%	-4.9%	?

Assay outcomes deposited in PubChem BioAssay by National Center for Advancing Translational Sciences (NCATS).
